High-throughput results from PubChem BioAssay.
Mtb FBA inh = inhibits M. tuberculosis FBA enzyme. P9WQA3. purified M. tuberculosis FBA, fluorescence read-out. inhibition, % at 1 µM. 360,000 tested, 2.3% active;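 note: 0% = vehicle and 100% = reference inhibitor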
Target sequence (P9WQA3 whole entry, looked up): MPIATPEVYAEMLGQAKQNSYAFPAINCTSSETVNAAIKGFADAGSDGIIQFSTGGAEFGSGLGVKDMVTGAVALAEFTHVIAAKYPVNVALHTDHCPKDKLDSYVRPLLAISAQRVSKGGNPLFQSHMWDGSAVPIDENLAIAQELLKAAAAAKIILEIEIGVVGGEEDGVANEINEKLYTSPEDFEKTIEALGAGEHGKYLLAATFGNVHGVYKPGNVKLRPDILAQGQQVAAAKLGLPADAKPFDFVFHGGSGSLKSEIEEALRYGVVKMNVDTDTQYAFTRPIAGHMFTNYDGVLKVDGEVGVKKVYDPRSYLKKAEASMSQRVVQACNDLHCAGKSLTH
TcdB inh = TcdB glycohydrolase inhibition. P18177. TcdB glycohydrolase enzymatic assay, plate reader. inhibition, % at 9.99 µM. 350,000 tested, 0.24% active; in the data active = inhibition above about 10%
GDH-TPI counter-1 = counter-screen for M. tuberculosis FBA inhibitors: GDH-TPI coupled enzymes | GDH-TPI coupled enzyme counterscreen, NADH absorbance | inhibition, % at 4.8 µM | 360,000 tested, 1.2% active | AID 588335; in the data active = inhibition above about 30%;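 note: 0% = DMSO wells and 100% = wells lacking the enzyme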
PrPC TRFRET = inhibitors of human cell surface prion protein PrPC | TR-FRET read-out | inhibition, % at 13.8 µM | 370,000 tested, 0.43% active | AID 720596; in the data active = inhibition above about 24%; note: 0% = median of the test wells and 100% = reference compound wells
Yp Topo-I inh = inhibitors of Yersinia pestis topoisomerase I; activity, % at 10 µM; 360,000 tested, 0.064% active; AID 504884; Y. pestis Topo-I cleavage product accumulation, plate reader; in the data active = activity above about 50%, passing the limit was not always enough
Mtb FBA inh conf = Mtb FBA inhibition, confirmed | shares compounds with Mtb FBA inh | purified M. tuberculosis FBA, fluorescence read-out | inhibition, % at 1 µM | 5,600 tested, 78% active | AID 651616;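 note: 0% = vehicle wells and 100% = reference inhibitor wells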
GDH-TPI counter-2 = inhibits GDH-TPI coupling enzymes, flagging Mtb FBA hits. GDH-TPI coupled enzyme counterscreen, fluorescence. shares compounds with Mtb FBA inh. inhibition, % at 1 µM. 5,600 tested, 81% active; in the data active = inhibition above about 10%
Active calls of the source: *; x = not tested or not shown; + = active, no number. Rows were chosen to be rich in hits. Some 3.2% of all compounds tested hit in one or more screens of this group. Cut-off read from the data, not from the text of the source, unless noted: active = inhibition above about 27%; inactive = the rest.

SMILES	Mtb FBA inh	TcdB inh	GDH-TPI counter-1	PrPC TRFRET	Yp Topo-I inh	Mtb FBA inh conf	GDH-TPI counter-2
O=C(NC1CCS(=O)(=O)C1)c1cc2c(=O)n3ccccc3nc2n1Cc1ccccc1 (configuration not stated)	102*	0	22	2	5	+	196*
Cc1cc(O)c(-c2cc(O)c(C)cc2O)cc1O	37*	1	-6	1	-4	104*	82*
C[C@H]1CN([C@@H](C)CO)C(=O)c2cccc(NC(=O)C3CCOCC3)c2O[C@@H]1CN(C)Cc1ccc(Oc2ccccc2)cc1	x	-2	x	x	x	x	x
Nc1ccc(C(O)(C(F)(F)F)C(F)(F)F)cc1	1	x	5	3	8	x	x
CNC(=O)C[C@@H]1CC[C@@H]2[C@@H](COc3ccc(NC(=O)c4ccc(OC)cc4)cc3C(=O)N2C)O1	x	1	x	x	x	x	x
N=c1c(S(=O)(=O)c2ccc(F)cc2)cc2c(=O)n3ccccc3nc2n1CC1CCCO1 (configuration not stated)	84*	0	7	-9	-8	97*	79*
CC(=O)Nc1cc2c(ccc3ccccc32)oc1=O	105*	1	11	5	3	69*	63*
C[C@H]1CN([C@@H](C)CO)C(=O)Cc2cc(NC(=O)Nc3ccc(F)cc3)ccc2O[C@@H]1CN(C)C(=O)Nc1ccc(F)cc1	x	0	x	x	x	x	x
O=C(Nc1ccc2c(c1)OCO2)C1Cc2c(-c3ccncc3)ccnc2O1 (configuration not stated)	0	2	14	4	4	x	x
O=C(COC(=O)[C@@H]1CCCN1C(=O)c1cccs1)NCCc1ccccc1	27*	-1	0	-3	-3	-1	-1
CC(=O)O[C@@H]1[C@H](OC(=O)CC(C)C)c2c(ccc3ccc(=O)oc23)OC1(C)C	15	2	19	-9	18	x	x
N#Cc1nc(-c2ccc(OCc3ccccc3)cc2)oc1NCc1ccco1	7	x	20	1	4	x	x
CC(=O)NN1CCc2cc3ccc(C)cc3nc21	40*	-5	15	7	3	-1	0
COc1cccc(-c2ccc([C@H]3[C@@H](CO)N4CCCCN(CC5CCOCC5)C[C@H]34)cc2)c1	x	-2	x	x	x	x	x
C[C@@H]1CN([C@H](C)CO)C(=O)c2cccc(NS(=O)(=O)c3cn(C)cn3)c2O[C@H]1CN(C)C(=O)Nc1ccc(C(F)(F)F)cc1	x	1	x	x	x	x	x
CNC[C@@H]1Oc2ncc(-c3cccc(F)c3)cc2C(=O)N([C@H](C)CO)C[C@@H]1C	x	0	x	x	x	x	x
O=C(NCC1CC1)C1Cc2c(-c3ccc4c(c3)OCO4)ccnc2O1 (configuration not stated)	54*	1	12	2	6	138*	95*
C[C@H](CO)N1C[C@H](C)[C@@H](CN(C)C)Oc2cc(-c3ccccc3)ccc2S1(=O)=O	x	-1	x	x	x	x	x
O=c1[nH]c(NCCO)nc2c1C1(CCCCC1)Cc1ccccc1-2	98*	x	13	4	17	-4	-7
Cc1cc(OC(C)C(=O)NCc2ccncc2)c2c(C)cc(=O)oc2c1 (configuration not stated)	84*	0	8	5	2	169*	159*
COCCCNC(=O)c1cc2c(=O)n3cccc(C)c3nc2s1	65*	1	19	2	2	66*	47*
COc1ccc(Cc2c(-c3ccc(OC)c(OC)c3)nc3ccc(C)cn23)c(C)c1	31*	2	x	-5	x	54*	43*
Cc1cc(C)c2cccc(N)c2n1	1	0	10	-2	2	x	x
Cn1c(N)c(C(=O)COC(=O)CCCN2C(=O)c3ccccc3C2=O)c(=O)n(C)c1=O	3	x	2	3	5	x	x
CCCOc1ccc(NC(=O)C(=O)NCCCn2ccnc2)cc1	-1	1	-4	0	4	x	x
SMILES	Mtb FBA inh	TcdB inh	GDH-TPI counter-1	PrPC TRFRET	Yp Topo-I inh	Mtb FBA inh conf	GDH-TPI counter-2
c1cnc2cc(-c3ccsc3)ncc2c1	29*	x	15	-10	3	8	5
CCCCn1c(N)c(C(=O)OCCOC)c2nc3ccccc3nc21	55*	4	3	6	-1	31*	17*
O=c1cc(-c2ccccc2)c2ccc(O)c(CN3CCCCC3)c2o1	8	x	0	-19	-5	x	x
COc1ccc2oc(C(F)(F)C(F)F)cc(=O)c2c1	43*	x	14	4	-6	75*	52*
COc1ccc2c(CC(=O)O)cc(=O)oc2c1	66*	2	12	1	-4	+	+
CC1(C)Nc2ccccc2C(=O)N1NC(=O)c1ccccc1	11	-1	8	-5	-13	x	x
CCO/C(C)=N/n1c2nc3ccccc3nc2c2c(=O)n(CC(C)C)c(C)nc21	33*	x	22	-25	23	5	0
O=C(O)c1ccc(/C=N/Nc2ncc(Cl)cc2Cl)cc1	-3	-2	21	7	4	x	x
N#Cc1c(-c2ccccc2)c(C#N)c2nc3ccccc3n2c1N	83*	x	13	2	1	91*	67*
CCc1cc(=O)oc2cc(C)cc(OCC(=O)N[C@@H](CSCc3ccccc3)C(=O)O)c12	37*	0	-2	-1	0	+	162*
CCCCc1c(C)c2ccc(OCC(C)=O)cc2oc1=O	72*	x	3	3	4	3	6
COc1ccccc1-c1cc(C(=O)N/N=C/c2cccs2)c2ccccc2n1	-1	x	20	-6	6	x	x
CCN1C(=O)[C@H]2[C@@H](c3ccc(-c4ccc(OC)cc4)cc3)N[C@@](C)(C(=O)OC)[C@H]2C1=O	100*	1	13	-8	12	135*	94*
Cc1cccn2c(=O)c3cc(C(=O)O)n(C)c3nc12	81*	x	25	-3	-4	80*	58*
CN(C)C(=O)c1cccc(-c2ccc([C@@H]3[C@@H](C#N)N(C(=O)C4CCCCC4)[C@H]3CO)cc2)c1	x	0	x	x	x	x	x
COc1cccc(N2CC(=O)N(NC(=O)c3sc4nc(C)cc(C)c4c3N)CC2=O)c1	54*	1	5	-7	2	+	175*
O=C(Nc1cccc2ccccc12)N(CCO)C1CCS(=O)(=O)C1 (configuration not stated)	61*	1	3	8	0	108*	105*
